The source of these data is PubChem BioAssay (NCI).

The panel holds about 83,000 compounds, 20% with a hit somewhere; the sample as a whole holds those more often.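 Each cell line was grown in a 96-well plate and treated with one concentration of compound for 48 hours. Values below 10 were considered active.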 The source made the active and inactive calls.

In this assay the test system is MDA-MB-435 melanoma. In words: NCI-60 one-dose screen, 48 h (100 = growth as untreated, 0 = no growth, -100 = all killed). The following applies: 10 µM unless noted. As to the method: Growth inhibition of the MDA-MB-435 human Melanoma tumor cell line is measured as a screen for anti-cancer activity. Cells are grown in 96 well plates and exposed to the test compound for 48 hours. Compounds are tested at a single concentration, which is 10^-5 M for most compounds. The reported endpoint is percent growth (GI% or GIPRCNT), where numbers from 0 - 100% represent growth inhibition, and numbers from -100% - 0 represent cell death. For example, a value of 40 represents 60% growth inhibition. A value of 0 means no net growth occurred over the course of the experiment. A value of -40 indicates 40% of cells at the beginning of the experiment died by the end of the experiment. A value of -100 means all cells are dead at the end of the experiment.
NCI-60 Human Tumor Cell Lines Screen was performed using the standard one-dose NCI protocol, which is described in more detail at https://dtp.cancer.gov/discovery_development/nci-60/default.htm.
Compounds with GIPRCNT values below 10 were considered active. Activity score was based on GIPRCNT using the following formula: […]
Score is 0 for GIPRCNT values of 100 or above, 50 for GIPRCNT values of 0, and 100 for GIPRCNT values of -100.
Turning to `Cc1cccc(Nc2nc3ccccc3nc2/C=C/c2ccc(F)cc2)c1`, the growth was 96.8% (inactive).
Consider `O=C1NC(=O)/C(=C/c2ccccc2OCc2cc3ccccc3nc2Cl)S1`, for which the growth is 101% (inactive).
In the case of `CC1(C)CC[C@]2(C(=O)O)CC[C@]3(C)C(=CCC4[C@@]5(C)C[C@@H](O)[C@@H]6OC(c7ccc(F)cc7)OC[C@@]6(C)C5CC[C@]43C)C2C1` (stereo not given in full), the growth is 48.9% (inactive).
Next, `COc1ccc2c(c1)c(-c1cc3nc(-c4cn(C)c5ncc(Br)cc45)cc(N)n3n1)cn2C`: -67.3% (active); `CCCCCCCCc1ccc(S(=O)(=O)Nc2ccc(CC)cc2C(=O)O)cc1`: 101% (inactive).
`CC1=C(C(=O)OCc2ccccc2)C(c2c(O)cc(O)cc2O)n2c(nc3ccccc32)N1` (stereo not given): the growth is 1.29% (active).
Then `O=C(COc1ccc(NC(=O)Nc2ccccc2)cc1)N=Nc1c(O)[nH]c2ccc([N+](=O)[O-])cc12`, with -18.3% (active); and `Cc1ccc(S(=O)(=O)c2nc(S(=O)(=O)c3ccc(C)cc3)c(N3CCC(O)CC3)s2)cc1`, with 16.8% (inactive); and `CC1=C(C#N)C2=NNCC(c3ccccc3)=NN2C(c2ccccc2)=C1`, with 106% (inactive).
Next, `O=C(N=Nc1c(O)[nH]c2ccc([N+](=O)[O-])cc12)c1ccc2nc(-c3ccccc3)[nH]c2c1`: 79.1% (inactive).
Next, `Cn1cc(-c2cc3nc(-c4cn(C)c5ncccc45)cc(N)n3n2)c2ccccc21`: 29.7% (inactive); `Cc1cnc(C(=O)NNc2nc3cc(F)ccc3n3c(C(=O)N4CC5CC(C4)N5)ccc23)cn1`: 45.4% (inactive); `CCCS(=O)(=O)N1CCCC(C(=O)Nc2nc3ccc(NC(=O)c4ccc(F)c(OC)c4F)cc3s2)C1` (stereo not given): 36.4% (inactive).
For `C/C(=N\Nc1ccc(S(N)(=O)=O)cc1)c1ccc(N=Nc2c(Nc3ccccc3)[nH][nH]c2=O)cc1`, the growth is -13.6% (active).
Then `COc1cc(C2CC(c3ccc(S(=O)(=O)NCCNc4nc(Nc5ccc(F)cc5)nc(N(C)C)n4)cc3)=Nc3c(N)nc(N)nc3N2)cc(OC)c1OC` (stereo not given), with 87.1% (inactive); and `COc1cc(C2CC(c3cc(OC)c(OC)c(OC)c3)=NN2C(C)=O)ccc1OCc1ccccc1` (stereo not given), with 44.6% (inactive).
Next, `CC(=O)Oc1ccccc1C(=O)[Se]C(=NC1CCCCC1)NC1CCCCC1`: -77.2% (active); `Cc1c(C(=O)NNC(=O)Nc2ccc(Cl)cc2)nnn1-c1ccc(Br)cc1`: 99.7% (inactive); `CC1(c2cc3cc(Br)ccc3oc2=O)NC(=O)c2c(/C=C/C(=O)OC3CC4CCC3(C)C4(C)C)cccc2N1` (stereo not given): 99.2% (inactive).
Next, `COc1ccc(N2N=C(c3ccc4c(c3)OCO4)CC2c2cccc(NC(=O)CCNS(=O)(=O)c3ccc(Cl)cc3)c2)cc1` (stereo not given): 41.1% (inactive); `CCCCSc1nc(Nc2ccc(C(C)=O)cc2)c(C#N)c(-c2ccc(OC)cc2)n1`: 75.4% (inactive).
Turning to `Cn1cc(NC(=O)c2cc(NC(=O)c3ccc(/C=C/c4ccccc4)cc3)cn2C)cc1C(=O)NCCCN1CCOCC1`, the growth was -73.1% (active).
For `COc1ccc(-c2nc3cc(C)ccc3n2CC(=O)N=Nc2c(O)[nH]c3ccc(OC)cc23)cc1`, the growth is -67.8% (active).
Next, `CN1CCN(c2ccc3c(c2)nc(NNC(=O)c2cnccn2)c2cccn23)CC1`: 5.71% (active); `C=C1CC[C@@H]2[C@]3(C)COC(c4cn[nH]c4-c4ccc(Br)cc4)O[C@@H]3CC[C@@]2(C)[C@@H]1C/C=C1/C(=O)OCC1O` (stereo not given in full): -64.4% (active); `N#Cc1c(-c2cccnc2)cc(-c2ccc3ccccc3c2)[nH]c1=O`: 99.4% (inactive).
Next, `c1ccc(-c2csc(Nc3cccc(Nc4nc(-c5ccccc5)cs4)c3)n2)cc1`: 44.7% (inactive).
Then `COc1ccc(-c2ccc(SCC(=O)NCCc3ccc(S(N)(=O)=O)cc3)nn2)cc1`, with 92.2% (inactive).
Consider `Nc1nnc(-c2c[nH]c3ncc(Br)cc23)c(-c2c[nH]c3ccc(F)cc23)n1`, for which the growth is 26% (inactive).
Next, `C=C1CCC2C3(C)COC(c4cccs4)OC3CCC2(C)C1CC(Sc1ccccc1)C1=CCOC1=O` (stereo not given): 87.2% (inactive); `COc1ccc(/C=C/c2nc3ccccc3c(=O)n2CC(=O)Nc2ccc(Cl)cc2)cc1`: 90.5% (inactive).
Then `N#Cc1ccc(C(=O)Nn2c(N)cc3ccccc3c2=O)cc1`, with 107% (inactive).
Next, `CCOC(=O)C1=C(N)N(c2ccccc2)C2=C(C(=O)CC(C)(C)C2)C1c1ccc(N2CCOCC2)cc1` (stereo not given): 104% (inactive).
Consider `Cc1ccc([C@H]2C(C(=O)c3ccc(Cl)cc3)C3(N[C@@H]2c2ccccc2)C(=O)Nc2ccc(Cl)cc23)cc1` (stereo not given in full), for which the growth was 64.3% (inactive).
Regarding `CC(=O)c1c(N)c(C#N)cn1-c1ccc(Cl)cc1Cl`, the growth was 102% (inactive).
Next, `O=c1[nH]n(C(=S)N/N=C/c2ccccc2Cl)c(=O)c2ccccc12`: 22.4% (inactive).
Then `O=C1Nc2ccc([N+](=O)[O-])cc2C1=Nc1ccccc1`, with 111% (inactive).
Then `CN(C)c1ccnc(NCCCSC(c2ccccc2)(c2ccccc2)c2ccccc2)c1`, with 11.3% (inactive); and `NS(=O)(=O)c1ccc(-n2cc(-c3cccc(NC(=O)c4ccc(Cl)c(C(F)(F)F)c4)c3)nn2)cc1`, with 47.2% (inactive).
Turning to `COc1c(F)ccc(C(=O)Nc2ccc3nc(NC(=O)C4CCCN(S(=O)(=O)c5cccc(Cl)c5)C4)sc3c2)c1F` (stereo not given), the growth was 90.9% (inactive).
